These results are taken from PubChem BioAssay AID1440 (NMMLSC, 2008).

Among all 220,000 compounds or so, fewer than 10 were called active. Roughly 92% stayed inconclusive and do not appear here. No rule for the calls is given here. A selection follows.

Guanine nucleotide-binding protein G(o) subunit alpha (Homo sapiens) + Regulator of G-protein signaling 19 (Homo sapiens), sequence (P09471 whole entry, looked up): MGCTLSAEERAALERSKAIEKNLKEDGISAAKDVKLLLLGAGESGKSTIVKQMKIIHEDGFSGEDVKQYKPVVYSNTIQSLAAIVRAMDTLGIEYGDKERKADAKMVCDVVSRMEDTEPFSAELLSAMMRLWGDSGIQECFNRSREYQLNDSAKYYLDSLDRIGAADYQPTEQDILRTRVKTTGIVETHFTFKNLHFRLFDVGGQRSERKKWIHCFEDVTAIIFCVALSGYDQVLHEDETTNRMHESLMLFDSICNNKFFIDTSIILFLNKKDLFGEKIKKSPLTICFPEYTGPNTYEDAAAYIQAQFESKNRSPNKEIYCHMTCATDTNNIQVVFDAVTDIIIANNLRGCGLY
Guanine nucleotide-binding protein G(o) subunit alpha (Homo sapiens) + Regulator of G-protein signaling 19 (Homo sapiens), sequence (P49795 whole entry, looked up): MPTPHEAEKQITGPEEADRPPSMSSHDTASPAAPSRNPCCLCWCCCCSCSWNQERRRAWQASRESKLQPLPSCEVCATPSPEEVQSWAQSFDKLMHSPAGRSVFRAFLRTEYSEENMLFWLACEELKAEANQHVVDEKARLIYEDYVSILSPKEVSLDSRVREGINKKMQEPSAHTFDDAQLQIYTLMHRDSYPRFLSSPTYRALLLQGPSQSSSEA

The test addresses Guanine nucleotide-binding protein G(o) subunit alpha (Homo sapiens) + Regulator of G-protein signaling 19 (Homo sapiens) (UniProt P09471+P49795). Put plainly: modulators of human RGS19-Gαo interaction – biochemical, multiplexed bead flow cytometry (AID 1440).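 Also: fluorescent Galpha o activated by aluminum fluoride binding bead-coupled RGS19.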 The note with it: RGS19-Galphao binding, at 10 µM.
For the compound `COC(/C=C/Nc1ccc(C)cc1)=C(C#N)C#N`, the binding response (% of control) was 71.7%. Take `COc1ccccc1/C=C/C(=O)OCC(=O)c1c(N)n(C)c(=O)n(C)c1=O`: the binding response (% of control) was determined as 109%. Turning to `CCN(CC(=O)Nc1ccccc1OC)C(=O)C1CC2C=CC1C2` (stereo unspecified), the binding response (% of control) was 180%. As for `CCN(CC)C(=O)c1sc(NC(=O)c2cccnc2)c(C(=O)OC)c1C`, the binding response (% of control) was found to be 128%.

On to `CN1C(=O)C2(N=c3ccccc3=N2)c2ccccc21`, for which the binding response (% of control) stood at 103%. The figure for `CS(=O)(=O)N1CCN(C(=O)c2cc(-c3cccs3)nc3ccccc23)CC1` is 103%; for `O=C(O)c1cc(-c2ccccn2)n[nH]1` it is 106%. The figure for `Cc1cc(C)cc(-n2c(C)c3c(C)nnc(C)c3c2C)c1` is 121%.

For the compound `OC1C2(Cc3ccccc3)CN3CCN(C2)CC1(Cc1ccccc1)C3` (stereo unspecified), the binding response (% of control) was determined as 71.2%.

For the compound `COc1cc(S(=O)(=O)NCCc2ccc3c(c2)OCO3)ccc1-n1cnnn1`, the binding response (% of control) stood at 25.7%. The figure for `COC(=O)c1ccccc1OC(=O)c1ccc(Br)o1` is 102%; for `CC(C)CNC(=O)COC(=O)c1ccc(Cl)c(S(N)(=O)=O)c1` it is 107%.

For `O=C(Nc1ccccc1N1CCOCC1)c1cccc([N+](=O)[O-])c1`, the binding response (% of control) stood at 123%. The figure for `O=C(Nc1cccc(-c2cnc3ccccc3n2)c1)c1ccco1` is 147%; for `COc1ccccc1N(C(C)=O)C1SC(=O)N(c2ccccc2)C1=O` (stereo unspecified) it is 70.1%. The figure for `CCOC(=O)N1CCN(C(=O)CCNS(=O)(=O)c2cc(Br)cnc2N)CC1` is 93.9%.

Consider `Cc1ccc(S(=O)(=O)N(Cc2ccccc2)Cc2ccco2)cc1`, for which the binding response (% of control) was 92.7%. Take `COc1cc(/C=N/NC(=O)Cc2ccccc2)ccc1Oc1ccc([N+](=O)[O-])cc1[N+](=O)[O-]`: the binding response (% of control) was 107%. The figure for `CCOCCCNC(=O)C(c1ccccc1)N(Cc1cccs1)C(=O)CNC(=O)c1ccccc1` (stereo unspecified) is 222%; for `O=C1CC2(CON=C2c2ccc(F)cc2)C(=O)N1c1ccc(F)cc1` (stereo unspecified) it is 72.5%; for `CCOC(=O)C(=O)Nc1ccccc1C(=O)Nc1ccc(OC)cc1` it is 101%. The figure for `CCC(C)[C@H](NC(=O)N1CCCC1)C(=O)OC` (stereo partly specified) is 117%; for `COc1ccc(C)cc1S(=O)(=O)N(CC(=O)O)c1ccc(F)cc1` it is 102%. As for `CCOC(=O)C1=C(c2ccccc2)OC(N)=C(C#N)C1C(C)C` (stereo unspecified), the binding response (% of control) was 109%.

On to `CS(=O)(=O)N1CCCC(C(=O)NCCc2ccccc2)C1` (stereo unspecified), for which the binding response (% of control) was found to be 71.4%.

For the compound `O=C(NC1(C(F)(F)F)C(=O)Nc2c1c(=O)[nH]c(=O)n2Cc1ccccc1)c1ccc(Cl)cc1` (stereo unspecified), the binding response (% of control) amounted to 108%. Consider `COC(=O)CCN(c1ccccc1)S(=O)(=O)c1ccc(OC)cc1`, for which the binding response (% of control) amounted to 38.5%. The figure for `CNC(=O)c1c(N)sc2c1CCCCC2` is 60.7%; for `COC(=O)c1ccccc1NC(=S)NC(=O)COc1ccc(C(C)C)cc1` it is 284%; for `CCNC(=S)NNC(=O)Nc1ccccc1` it is 89.6%. On to `COC(=O)c1cn(NC(=O)C2COc3ccccc3O2)c(=O)c2ccccc12` (stereo unspecified), for which the binding response (% of control) stood at 40.7%.
